# Measured values reported in PubChem BioAssay (EPA / NIEHS).
# Inconclusive results are not listed. Calls of active or inactive are those of the source. The calls were made as follows: active = hit-call score of the fitted dose curve at least 0.9, where 1 is the maximum; inconclusive = response in the unintended direction; inactive = score below 0.9.
# Columns and labels:
# [1] = biological target: Bile acid receptor (Homo sapiens) (UniProt Q96RI1); assay: NVS_NR_hFXR_Antagonist: NovaScreen (NVS) Nuclear Receptor Binding Assay for human Farnesoid X Receptor Antagonism (FXR) (AID 2283350)
# How it was run: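 Cell-free TR-FRET ligand-binding read-out on human FXR (NR1H4) in antagonist mode, measured 1 h after dosing. Primary screen in duplicate at 25 uM, actives retested in concentration series; signal loss scored versus DMSO.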
# [2] = biological target: Estrogen receptor beta (Homo sapiens) (UniProt Q92731); assay: OT_ER_ERbERb_0480: Odyssey Thera (OT) 8-hour HEK293T Protein-Complementation Assay for Estrogen Receptor-beta/-beta Homodimer (AID 2283357);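 also: active means signal gain over DMSO baseline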
# How it was run: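 Readout: increase in mean fluorescence intensity (nucleus for agonists; nucleus plus cytoplasm for antagonists) relative to DMSO, from a reporter-fragment complementation of human ER-beta LBD homodimer in HEK293T cells dosed 8 hours.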
# [3] = biological target: PGR (gene 5241) (UniProt P06401); assay: NVS_NR_hPR: NovaScreen (NVS) Nuclear Receptor Binding Assay for human Progestron Receptor (PR) (AID 2283360);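 also: active means loss of bound radioligand signal versus DMSO baseline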
# How it was run: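 T47D-derived receptor preparation, cell-free, with tritiated or iodinated radioligand displacement measured by scintillation 18 h post-dosing. Single 25 uM duplicate screen, then concentration series; signal loss relative to DMSO.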
# [4] = test system: guinea pig Dopamine Transporter (DAT), gene 100714898; assay: NVS_TR_gDAT: NovaScreen (NVS) Transporter Assay for guinea pig Dopamine Transporter (DAT) (AID 2283369);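 also: active compounds lower bound radioligand signal relative to DMSO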
# How it was run: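 Radioligand displacement on membranes from guinea pig striatum, 2 h exposure, bound label counted by filtration and scintillation. Tested at 25 uM in duplicate, then actives in concentration series to 50 uM; DMSO as negative control.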
# [5] = biological target: Androgen Receptor/SRC-1 Co-activator, AR (gene 367) (UniProt P10275); assay: OT_AR_ARSRC1_0480: Odyssey Thera (OT) 8-hour HEK293T Protein-Complementation Assay for Androgen Receptor/SRC-1 Co-activator (AID 2283354);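 also: hits raise the complementation signal above DMSO so AC50 marks enhancers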
# Androgen Receptor/SRC-1 Co-activator, AR (gene 367), sequence (P10275 whole entry, looked up, the tested form may be a part): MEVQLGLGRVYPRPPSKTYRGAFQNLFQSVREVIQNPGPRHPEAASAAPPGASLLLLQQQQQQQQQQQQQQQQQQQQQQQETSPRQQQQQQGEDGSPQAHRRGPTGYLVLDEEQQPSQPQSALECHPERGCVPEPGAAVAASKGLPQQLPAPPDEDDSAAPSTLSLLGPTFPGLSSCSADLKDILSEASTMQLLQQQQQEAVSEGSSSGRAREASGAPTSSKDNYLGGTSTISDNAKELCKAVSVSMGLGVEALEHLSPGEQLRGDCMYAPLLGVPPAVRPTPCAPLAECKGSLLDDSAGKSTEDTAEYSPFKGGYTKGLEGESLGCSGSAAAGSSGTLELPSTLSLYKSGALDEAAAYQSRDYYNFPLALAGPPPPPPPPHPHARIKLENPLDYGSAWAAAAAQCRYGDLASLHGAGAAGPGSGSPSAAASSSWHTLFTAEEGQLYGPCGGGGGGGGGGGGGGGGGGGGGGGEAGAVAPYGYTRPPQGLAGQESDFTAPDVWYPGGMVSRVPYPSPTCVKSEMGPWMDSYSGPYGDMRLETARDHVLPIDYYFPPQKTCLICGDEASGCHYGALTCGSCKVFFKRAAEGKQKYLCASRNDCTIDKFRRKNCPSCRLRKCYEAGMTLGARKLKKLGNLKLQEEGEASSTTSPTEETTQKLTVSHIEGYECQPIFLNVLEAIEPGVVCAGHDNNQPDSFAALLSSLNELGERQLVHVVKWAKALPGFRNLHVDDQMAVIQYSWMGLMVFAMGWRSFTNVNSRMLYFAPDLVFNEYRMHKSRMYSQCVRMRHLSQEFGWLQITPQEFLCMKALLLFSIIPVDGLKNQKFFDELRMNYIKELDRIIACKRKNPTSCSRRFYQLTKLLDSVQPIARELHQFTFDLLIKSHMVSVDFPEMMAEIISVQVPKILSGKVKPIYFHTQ
# How it was run: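 HEK293T cells stably expressing AR and SRC-1 fused to split Venus YFP fragments via (Gly4Ser)2 linkers were read 8 h after compound dosing. Complementation was imaged at 488 and 635nm, and nuclear/cytoplasmic fluorescence ratio (488nm) was taken over ≥400 cells; gain-of-signal versus DMSO.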
# [6] = biological target: Estrogen receptor (Homo sapiens) (UniProt P03372); assay: OT_ER_ERaERa_1440: Odyssey Thera (OT) 24-hour HEK293T Protein-Complementation Assay for Estrogen Receptor-alpha/-alpha Homodimer (AID 2283349);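 also: hits raise fluorescence above DMSO for agonists and antagonists alike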
# Estrogen receptor (Homo sapiens), sequence (P03372 whole entry, looked up, the tested form may be a part): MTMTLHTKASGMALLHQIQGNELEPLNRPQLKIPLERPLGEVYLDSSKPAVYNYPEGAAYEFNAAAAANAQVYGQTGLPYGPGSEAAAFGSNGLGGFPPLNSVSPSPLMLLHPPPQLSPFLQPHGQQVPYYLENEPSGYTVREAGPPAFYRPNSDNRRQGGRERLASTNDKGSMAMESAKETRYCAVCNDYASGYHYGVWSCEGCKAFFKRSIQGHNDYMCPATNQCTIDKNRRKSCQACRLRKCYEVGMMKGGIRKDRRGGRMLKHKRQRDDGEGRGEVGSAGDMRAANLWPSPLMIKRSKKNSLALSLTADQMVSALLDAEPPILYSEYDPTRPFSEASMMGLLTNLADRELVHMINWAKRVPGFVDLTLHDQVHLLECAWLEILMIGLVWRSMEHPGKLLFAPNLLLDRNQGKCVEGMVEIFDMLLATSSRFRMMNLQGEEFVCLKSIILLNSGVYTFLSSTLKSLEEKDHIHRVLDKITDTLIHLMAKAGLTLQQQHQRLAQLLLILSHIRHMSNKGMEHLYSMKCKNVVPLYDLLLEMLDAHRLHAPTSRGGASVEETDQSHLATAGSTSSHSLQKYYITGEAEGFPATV
# How it was run: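 Readout is the rise in mean fluorescence from reporter fragment complementation when ERα LBD (aa 310-547) units dimerize in HEK293T cells. Measured 24 h after dosing and analysed as increase over DMSO control.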
# [7] = biological target: Estrogen receptor (Homo sapiens) (UniProt P03372); assay: OT_ER_ERaERa_0480: Odyssey Thera (OT) 8-hour HEK293T Protein-Complementation Assay for Estrogen Receptor-alpha/-alpha Homodimer (AID 2283351);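 also: rise in fluorescence from reassembled reporter fragments on ERα LBD homodimer in nucleus or whole cell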
# How it was run: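 HEK293T, stable ERα LBD (aa 310-547) PCA homodimer; 8 h compound exposure; fluorescence intensity, laser scanning cytometer; positive fitting direction, DMSO baseline.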
# [8] = biological target: T1, Estrogen receptor (Homo sapiens) + Estrogen receptor beta (Homo sapiens) (UniProt P03372+Q92731); assay: OT_ER_ERaERb_0480: Odyssey Thera (OT) 8-hour HEK293T Protein-Complementation Assay for Estrogen Receptor-alpha/-beta Heterodimer (AID 2283352)
# T1 sequence (P03372 whole entry, looked up, the tested form may be a part): as above
# T1 sequence (Q92731 whole entry, looked up, the tested form may be a part): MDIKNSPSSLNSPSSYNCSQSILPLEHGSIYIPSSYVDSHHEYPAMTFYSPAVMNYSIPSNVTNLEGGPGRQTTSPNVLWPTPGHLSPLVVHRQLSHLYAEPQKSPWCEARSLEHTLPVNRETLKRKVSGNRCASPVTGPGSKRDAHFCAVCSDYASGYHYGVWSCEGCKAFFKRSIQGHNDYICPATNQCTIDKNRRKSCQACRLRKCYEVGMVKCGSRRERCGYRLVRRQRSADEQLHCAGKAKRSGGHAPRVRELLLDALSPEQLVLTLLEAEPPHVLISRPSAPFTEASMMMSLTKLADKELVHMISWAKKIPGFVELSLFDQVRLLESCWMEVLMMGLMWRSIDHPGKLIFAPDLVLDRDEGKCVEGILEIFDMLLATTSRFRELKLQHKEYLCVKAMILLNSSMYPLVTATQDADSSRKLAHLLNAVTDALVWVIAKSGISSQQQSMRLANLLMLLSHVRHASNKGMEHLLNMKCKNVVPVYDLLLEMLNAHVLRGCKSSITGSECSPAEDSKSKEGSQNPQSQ
# How it was run: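 Fluorescence increase from reconstituted reporter fragments, quantified by laser scanning cytometer, reflects ER-alpha/ER-beta heterodimer formation in human HEK293T cells. Exposure 8 h; positive-direction fitting against DMSO vehicle.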
# [9] = biological target: T1, Estrogen receptor (Homo sapiens) + Estrogen receptor beta (Homo sapiens); assay: OT_ER_ERaERb_1440: Odyssey Thera (OT) 24-hour HEK293T Protein-Complementation Assay for Estrogen Receptor-alpha/-beta Homodimer (AID 2283356);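 also: heteromer of ER alpha and ER beta binding domains; hits raise reporter fluorescence and both agonists and antagonists give an increase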
# How it was run: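 Fragment complementation between ER alpha (310-547) and ER beta (263-489) ligand-binding domains in HEK293T cells; signal read 24 h post-dosing by laser scanning cytometer. Gain of fluorescence relative to DMSO fitted.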
# [10] = biological target: Retinoic acid receptor alpha (Homo sapiens) (UniProt P10276); assay: NVS_NR_hRAR_Antagonist: NovaScreen (NVS) Nuclear Receptor Binding Assay for human Retinoic Acid Alpha Receptor Antagonism (RAR) (AID 2283358)
# Retinoic acid receptor alpha (Homo sapiens), sequence (P10276 whole entry, looked up): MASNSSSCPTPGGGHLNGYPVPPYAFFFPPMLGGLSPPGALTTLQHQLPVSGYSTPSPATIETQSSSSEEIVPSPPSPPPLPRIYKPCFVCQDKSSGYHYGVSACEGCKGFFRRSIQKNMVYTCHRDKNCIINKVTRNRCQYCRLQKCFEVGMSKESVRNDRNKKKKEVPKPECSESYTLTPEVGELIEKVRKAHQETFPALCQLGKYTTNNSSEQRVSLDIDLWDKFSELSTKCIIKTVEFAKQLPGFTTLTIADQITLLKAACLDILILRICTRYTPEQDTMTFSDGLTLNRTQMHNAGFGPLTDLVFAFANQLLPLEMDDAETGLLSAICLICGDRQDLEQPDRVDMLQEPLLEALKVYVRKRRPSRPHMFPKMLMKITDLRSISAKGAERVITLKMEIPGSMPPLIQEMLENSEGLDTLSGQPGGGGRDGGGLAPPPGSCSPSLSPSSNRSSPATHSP
# How it was run: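 Cell-free TR-FRET binding assay on extracted receptor protein, run in antagonist mode; signal read 2 hours after chemical dosing. Loss of signal was fitted relative to DMSO baseline. Screened at 25 uM in duplicate, actives followed up in concentration series.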
# [11] = biological target: human Thyroid Receptor Alpha (TRa), THRA (gene 7067) (UniProt P10827); assay: NVS_NR_hTRa_Antagonist: NovaScreen (NVS) Nuclear Receptor Binding Assay for human Thyroid Receptor Alpha Antagonism (TRa) (AID 2283362);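 also: activity is loss of signal relative to DMSO baseline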
# human Thyroid Receptor Alpha (TRa), THRA (gene 7067), sequence (P10827 whole entry, looked up): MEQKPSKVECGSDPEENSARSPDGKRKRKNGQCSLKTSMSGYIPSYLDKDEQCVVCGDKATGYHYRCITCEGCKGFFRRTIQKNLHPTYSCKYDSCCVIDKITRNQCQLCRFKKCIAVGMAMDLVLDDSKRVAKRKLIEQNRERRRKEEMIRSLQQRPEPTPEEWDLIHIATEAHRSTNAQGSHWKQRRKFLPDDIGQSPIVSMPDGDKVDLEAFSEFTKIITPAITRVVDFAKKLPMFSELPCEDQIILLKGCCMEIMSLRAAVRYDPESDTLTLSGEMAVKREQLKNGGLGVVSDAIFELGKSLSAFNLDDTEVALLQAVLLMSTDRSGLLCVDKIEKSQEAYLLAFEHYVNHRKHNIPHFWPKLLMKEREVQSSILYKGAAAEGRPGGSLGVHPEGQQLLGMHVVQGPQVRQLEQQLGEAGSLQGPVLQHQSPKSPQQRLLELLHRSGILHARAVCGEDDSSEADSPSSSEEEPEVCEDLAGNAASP
# How it was run: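 Actives from a duplicate 25 uM single-point screen were retested in concentration series. The cell-free antagonist-format binding assay was read by AlphaLISA chemiluminescence at 1 h, scored as signal loss relative to DMSO.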
# [12] = biological target: Peroxisome proliferator-activated receptor gamma (Homo sapiens) (UniProt P37231); assay: NVS_NR_hPPARg: NovaScreen (NVS) Nuclear Receptor Binding Assay for human Peroxisome Proliferator-activated Receptor gamma (PPARg) (AID 2283370)
# Peroxisome proliferator-activated receptor gamma (Homo sapiens), sequence (P37231 whole entry, looked up): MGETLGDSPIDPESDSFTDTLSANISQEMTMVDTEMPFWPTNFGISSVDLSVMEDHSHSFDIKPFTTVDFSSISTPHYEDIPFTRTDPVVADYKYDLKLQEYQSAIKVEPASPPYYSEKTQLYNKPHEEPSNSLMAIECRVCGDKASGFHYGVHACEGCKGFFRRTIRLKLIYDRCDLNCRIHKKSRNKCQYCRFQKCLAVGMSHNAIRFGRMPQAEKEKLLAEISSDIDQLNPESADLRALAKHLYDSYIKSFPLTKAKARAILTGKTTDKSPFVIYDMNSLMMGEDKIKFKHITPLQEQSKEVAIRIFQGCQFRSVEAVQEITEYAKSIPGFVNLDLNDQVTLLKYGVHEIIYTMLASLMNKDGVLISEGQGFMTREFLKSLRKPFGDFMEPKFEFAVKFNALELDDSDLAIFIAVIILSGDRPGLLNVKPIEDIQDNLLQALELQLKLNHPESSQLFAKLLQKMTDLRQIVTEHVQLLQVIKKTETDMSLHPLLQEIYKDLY
# How it was run: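 Fluorescence polarization readout of ligand binding to extracted human PPARg, measured at 2 h. Duplicate single-point screen at 25 uM, then concentration-series retesting; activity defined as signal loss versus DMSO.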
# [13] = biological target: human Adenosine Transporter (Adot), SLC29A1 (gene 2030) (UniProt Q99808); assay: NVS_TR_hAdoT: NovaScreen (NVS) Transporter Assay for human Adenosine Transporter (Adot) (AID 2283368)
# How it was run: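 U937-derived membranes, cell-free radioligand binding, filter scintillation 1 h after dosing. 25 uM duplicate screen; hits (e.g. 30% inhibition) run in concentration-response up to 50 uM; loss of signal versus DMSO.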
# [14] = biological target: Retinoic acid receptor alpha (Homo sapiens) (UniProt P10276); assay: NVS_NR_hRARa_Agonist: NovaScreen (NVS) Nuclear Receptor Binding Assay for human Retinoic Acid Alpha Receptor Agonism (RAR) (AID 2283361)
# How it was run: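 Cell-free TR-FRET binding read-out with extracted human RARα protein, read 2 h after compound addition. Gain of signal scored against DMSO baseline. Primary screen at a single 25 uM in duplicate; actives then retested in concentration series.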
# [15] = biological target: Glucocorticoid receptor (Homo sapiens) (UniProt P04150); assay: NVS_NR_hGR: NovaScreen (NVS) Nuclear Receptor Binding Assay for human Glucocorticoid Receptor (GR) (AID 2283363);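 as to AC50: activity is loss of specific radioligand binding signal relative to DMSO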
# Glucocorticoid receptor (Homo sapiens), sequence (P04150 whole entry, looked up): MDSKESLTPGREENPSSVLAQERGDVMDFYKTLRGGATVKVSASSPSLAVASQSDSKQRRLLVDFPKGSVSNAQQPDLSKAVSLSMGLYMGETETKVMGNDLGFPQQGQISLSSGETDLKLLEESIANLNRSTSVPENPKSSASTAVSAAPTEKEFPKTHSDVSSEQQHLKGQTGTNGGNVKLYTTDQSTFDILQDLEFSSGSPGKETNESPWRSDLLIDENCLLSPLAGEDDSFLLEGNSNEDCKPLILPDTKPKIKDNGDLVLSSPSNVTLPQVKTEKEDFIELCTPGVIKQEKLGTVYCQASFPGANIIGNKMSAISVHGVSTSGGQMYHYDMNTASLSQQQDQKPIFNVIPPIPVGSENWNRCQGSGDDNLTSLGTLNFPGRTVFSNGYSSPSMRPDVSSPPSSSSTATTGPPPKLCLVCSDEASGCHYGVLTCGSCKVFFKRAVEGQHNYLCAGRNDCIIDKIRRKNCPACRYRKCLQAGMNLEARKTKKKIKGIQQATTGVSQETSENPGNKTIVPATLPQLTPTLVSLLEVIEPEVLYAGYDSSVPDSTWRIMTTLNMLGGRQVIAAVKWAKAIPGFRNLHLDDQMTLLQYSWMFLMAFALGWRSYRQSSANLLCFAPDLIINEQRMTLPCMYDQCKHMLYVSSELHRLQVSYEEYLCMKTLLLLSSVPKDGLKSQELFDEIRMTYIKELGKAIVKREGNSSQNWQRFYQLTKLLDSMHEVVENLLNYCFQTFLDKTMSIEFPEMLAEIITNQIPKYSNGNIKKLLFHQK
# How it was run: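 Cell-free radioligand binding with extracted receptor protein, read by filter-based scintillation counting 16 hours after dosing. Loss of specific signal versus DMSO baseline was scored. Primary screen ran in duplicate at 25 uM; actives were followed up in concentration series.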
# [16] = biological target: rat Mineralocorticoid Receptor (MR), Nr3c2 (gene 25672) (UniProt P22199); assay: NVS_NR_rMR: NovaScreen (NVS) Nuclear Receptor Binding Assay for rat Mineralocorticoid Receptor (MR) (AID 2283355)
# How it was run: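 Cell-free radioligand binding to MR in adrenalectomized rat brain supernatant, scintillation counted 24 h after dosing. Loss of signal versus DMSO baseline marks displacement. Primary screen in duplicate at 25 uM; actives retested as concentration series.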
# [17] = biological target: rat Androgen Receptor (AR), Ar (gene 24208) (UniProt P15207); assay: NVS_NR_rAR: NovaScreen (NVS) Nuclear Receptor Binding Assay for rat Androgen Receptor (AR) (AID 2283366)
# How it was run: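 Cell-free radioligand binding on extracts of prostate from testosterone-pretreated rats, read by filter-based scintillation counting 18 h after dosing. Loss of bound signal fitted positively versus DMSO; primary screen in duplicate at 25 uM, actives followed up in concentration series.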
# [18] = biological target: guinea pig Sigma Receptor, Non-selective Binding, SIGMAR1 (gene 100135589) (UniProt Q60492); assay: NVS_OR_gSIGMA_NonSelective: NovaScreen (NVS) Nuclear Receptor Binding Assay for guinea pig Sigma Receptor, Non-selective Binding (AID 2283367)
# How it was run: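 Guinea pig brain membranes, cell-free radioligand binding; read 1 h after dosing by filter-based scintillation counting. Loss of signal vs DMSO baseline taken as displacement. Primary screen single concentration 25 uM in duplicate; actives retested in concentration series.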
smiles,measurement,setting,value
CC1(C(=O)Nc2ccc(O)c(Cl)c2Cl)CCCCC1,outcome,[1],inactive
same,AC50,[2],22.2 µM (active)
same,outcome,[3],inactive
same,AC50,[4],3.33 µM (active)
O=c1ccc(=O)[nH][nH]1,outcome,[5],inactive
Cc1cc(C2CC2)nc(Nc2ccccc2)n1,outcome,[6],inactive
same,outcome,[7],inactive
same,outcome,[8],inactive
same,AC50,[9],40 µM (active)
same,AC50,[2],50 µM (active)
same,outcome,[10],inactive
COP(=O)(OC)SCn1c(=O)oc2cc(Cl)cnc21,outcome,[6],inactive
same,outcome,[5],inactive
CCOP(=O)(OCC)Oc1cc(C)nc(C(C)C)n1,outcome,[1],inactive
same,outcome,[2],inactive
same,outcome,[3],inactive
same,outcome,[11],inactive
same,outcome,[12],inactive
CCCCOC(=O)[C@@H](C)Oc1ccc(Oc2ccc(C#N)cc2F)cc1,outcome,[6],inactive
same,outcome,[7],inactive
same,outcome,[8],inactive
same,outcome,[9],inactive
same,outcome,[2],inactive
CC(C)=CC1C(C(=O)OCN2C(=O)C3=C(CCCC3)C2=O)C1(C)C (stereo not drawn),AC50,[5],77.5 µM (active)
same,AC50,[13],25 µM (active)
same,outcome,[4],inactive
N#CSCSC#N,AC50,[5],18.2 µM (active)
same,outcome,[2],inactive
same,outcome,[10],inactive
CCOC(=O)COc1cc(-c2nn(C)c(OC(F)F)c2Cl)c(F)cc1Cl,outcome,[5],inactive
same,outcome,[14],inactive
CCCOc1nn(C(=O)NS(=O)(=O)c2ccccc2C(=O)OC)c(=O)n1C,outcome,[5],inactive
COP(=O)(OC)OC(Br)C(Cl)(Cl)Br (stereo not drawn),outcome,[6],inactive
same,outcome,[7],inactive
same,outcome,[5],inactive
same,outcome,[9],inactive
CN(C)C(=O)Nc1cccc(C(F)(F)F)c1,outcome,[2],inactive
CCOP(=O)(NC(C)C)Oc1ccc(SC)c(C)c1 (stereo not drawn),outcome,[5],inactive
same,outcome,[2],inactive
same,outcome,[10],inactive
same,outcome,[12],inactive
CNc1cnn(-c2cccc(C(F)(F)F)c2)c(=O)c1Cl,outcome,[1],inactive
same,outcome,[2],inactive
same,outcome,[10],inactive
same,outcome,[3],inactive
same,outcome,[15],inactive
same,outcome,[12],inactive
CCOP(=S)(OCC)Oc1ccc([N+](=O)[O-])cc1,outcome,[16],inactive
same,AC50,[3],14.6 µM (active)
same,outcome,[11],inactive
same,AC50,[15],6.96 µM (active)
same,outcome,[12],inactive
C=C(C)[C@H]1Cc2c(ccc3c2O[C@@H]2COc4cc(OC)c(OC)cc4[C@@H]2C3=O)O1,outcome,[1],inactive
same,AC50,[5],0.973 µM (active)
same,outcome,[3],inactive
same,outcome,[11],inactive
same,AC50,[15],0.425 µM (active)
same,outcome,[17],inactive
same,outcome,[4],inactive
same,outcome,[12],inactive
COc1ccc(C(=CC(=O)N2CCOCC2)c2ccc(Cl)cc2)cc1OC,outcome,[1],inactive
same,outcome,[5],inactive
same,outcome,[2],inactive
same,outcome,[10],inactive
same,AC50,[15],13.4 µM (active)
same,AC50,[13],9.48 µM (active)
CCC(=O)Nc1ccc(Cl)c(Cl)c1,outcome,[5],inactive
same,AC50,[18],9.51 µM (active)
CC(COc1ccc(Oc2ccccc2)cc1)Oc1ccccn1 (stereo not drawn),AC50,[1],6.89 µM (active)
same,outcome,[5],inactive
same,outcome,[2],inactive
same,outcome,[3],inactive
same,outcome,[17],inactive
same,outcome,[12],inactive
CCc1cccc(CC)c1N(COC)C(=O)CCl,outcome,[6],inactive
same,outcome,[5],inactive
same,outcome,[9],inactive
same,AC50,[12],21.2 µM (active)
CC(Oc1cccc(Cl)c1)C(=O)O (stereo not drawn),outcome,[2],inactive
Cc1nn(-c2cc(NS(C)(=O)=O)c(Cl)cc2Cl)c(=O)n1C(F)F,outcome,[5],inactive
Cc1ccn2nc(S(=O)(=O)Nc3c(F)cccc3F)nc2n1,outcome,[1],inactive
same,outcome,[2],inactive
CSc1nnc(C(C)(C)C)c(=O)n1N,outcome,[1],inactive
same,outcome,[2],inactive
same,outcome,[10],inactive
CN(C)NC(=O)CCC(=O)O,AC50,[2],50 µM (active)
CCCSP(=O)(OCC)SCCC,outcome,[1],inactive
same,outcome,[3],inactive
same,outcome,[15],inactive
same,outcome,[17],inactive
same,outcome,[12],inactive
O=[N+]([O-])c1cc(C(F)(F)F)c(Cl)c([N+](=O)[O-])c1Nc1ncc(C(F)(F)F)cc1Cl,outcome,[6],inactive
same,outcome,[14],inactive
same,AC50,[12],0.319 µM (active)
CNC(=O)ON=C(SC)C(=O)N(C)C,outcome,[6],inactive
same,outcome,[7],inactive
same,outcome,[8],inactive
same,outcome,[5],inactive
same,outcome,[9],inactive
same,outcome,[2],inactive
same,outcome,[10],inactive
same,outcome,[3],inactive
same,outcome,[11],inactive
same,outcome,[17],inactive
CNC(=O)Oc1cccc2c1OC(C)(C)O2,outcome,[6],inactive
same,outcome,[7],inactive
CCCCOC(=O)c1ccccc1C(=O)O,outcome,[1],inactive
same,outcome,[5],inactive
same,outcome,[2],inactive
same,outcome,[10],inactive
same,outcome,[17],inactive
same,outcome,[4],inactive
same,outcome,[12],inactive
